The record followed here is PubChem BioAssay (NCATS).

Records with an inconclusive call do not appear. Active and inactive are the calls of the source. Calls follow the shape of the dose curve; as a rule, active = well fitted inhibition curve with a large enough effect; inconclusive = small, poorly fitted or top-dose-only effect; inactive = flat fitted curve, though single readings scatter.
Potency is read from the fitted curve at half-maximal effect.

This experiment has as its system CP269. Description: qHTS profiling for inhibitors of Plasmodium falciparum proliferation (AID 504749). Also: nearly all actives have a fitted effect of over 60% in size.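 As to activity, negative = inhibition: 0% = DMSO vehicle and full inhibition = artemisinin control.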 The note with it: P. falciparum in erythrocytes, SYBR Green DNA, 72 h; series mostly up to 12.8 µM; activity, negative = inhibition: at the top concentration. The essentials: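 SYBR Green fluorescence of parasite DNA, read after lysis and overnight dark incubation, measured growth over 72 h in erythrocyte culture at 0.3% parasitemia and 2.5% hematocrit. Data normalised to DMSO and 0.29 uM artemisinin, with plate-drift correction.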
For orientation: Quantitative high-throughput screening tests each substance at several concentrations.
Consider `CCO[C@H]1O[C@@H]([C@H](COCc2ccccc2)OCc2ccccc2)[C@@H](OCc2ccccc2)[C@H]1O`, for which the “activity, negative = inhibition” value is -16.6% (inactive).
For `COc1cc(N[C@@H](C)CCCN)c2ncccc2c1`, the Potency was 1810 nM (active).
For `C=Cc1c(C)c2cc3nc(cc4[nH]c(cc5nc(cc1[nH]2)C(C)=C5CCC(=O)O)c(CCC(=O)OC)c4C)[C@@]1(C)C3=CC=C(C(=O)OC)[C@H]1C(=O)OC` (tested in a mixture with another compound), the “activity, negative = inhibition” value is -22.2% [at 28.7 µM] (inactive).
Same read-out and setting: with `O=C(OC[C@@H](O)CO)c1ccccc1Nc1ccnc2cc(Cl)ccc12` the figure was -1.25% (inactive); with `CO[C@]1(NC(=O)[C@H](C(=O)O)c2ccc(O)cc2)C(=O)N2C(C(=O)O)=C(CSc3nnnn3C)CO[C@H]21`, 0.207% (inactive); with `COc1ccc2c(c1)N(C[C@@H](C)CN(C)C)c1ccccc1S2`, -2.39% (inactive).
The same measure, in the same setting: with `CCC(=O)[C@@]1(C)[C@H](C)C[C@@H]2[C@@H]3CCC4=CC(=O)C=C[C@@]4(C)[C@H]3[C@H](O)C[C@]21C` the figure was -3.4% (inactive); with `CCC(C)(C)C(=O)O[C@@H]1C[C@H](C)C=C2C=C[C@H](C)[C@@H](CC[C@H]3C[C@@H](O)CC(=O)O3)[C@H]21`, -11.6% (inactive).
Take `CCN(CC)[C@@H](C)CN1c2ccccc2Sc2ccccc21`: the “activity, negative = inhibition” value is -23% (inactive).
In the case of `CC=C(/C(=C/C)c1ccc(O)cc1)c1ccc(O)cc1`, the “activity, negative = inhibition” value was -13.8% (inactive).
The same measure, in the same setting: under `CC1(C)S[C@@H]2[C@H](NC(=O)[C@@H](N)c3ccccc3)C(=O)N2[C@H]1C(=O)O[C@H]1OC(=O)c2ccccc21` stands -4.38% (inactive).
